Experimental data from PubChem BioAssay (Tox21).
Where “and” joins values, the source holds several entries; their conditions need not be identical. Identical values can stand only once. Inconclusive results are not listed. More than one record can exist for a structure, and the calls need not agree. Calls of active or inactive are those of the source. Unless noted, calls come from the whole dose curve; as a rule, active = well fitted curve in the direction sought with a large enough effect in the repeat runs; inconclusive = weak or mixed curves; inactive = no such curve, though single readings can be large; an effect the other way counts as inactive or inconclusive.

Columns and labels:
[1] = qHTS assay to identify small molecule agonists of the hypoxia (HIF-1) signaling pathway - cell viability counter screen (AID 1224844; calls by dose curve; note: nearly all actives have a fitted effect of over 50% in size; note: potency is the fitted concentration of half-maximal effect)
Summary of the method: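 Luminescent ATP content (CellTiter-Glo, 30 min, room temperature) served as the viability measure in HRE-bla ME-180 cells exposed to compounds for 17 hrs in low-serum medium (0.5% dialyzed FBS).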

[2] = qHTS assay to identify small molecule agonists of H2AX (AID 1224845; active = well fitted activation curve with a large enough effect in the signal ratio in the repeat runs, not every such curve was filed as active; the % refers to the signal ratio)
Summary of the method: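 Phospho-H2AX Ser139 measured by HTRF (ex 320 nm; em 665 and 620 nm) after 24 hr antibody incubation. Compounds, 15 concentrations, 0.76% DMSO, were applied to CHO-K1 cells for 3hr at 37C before lysis.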

[3] = qHTS assay to identify small molecule agonists of H2AX - cell viability counter screen (AID 1224847; calls by dose curve; note: nearly all actives have a fitted effect of over 30% in size; note: potency is the fitted concentration of half-maximal effect; for activity change, negative = cytotoxicity: top concentration of the series differs between compounds)
Summary of the method: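 Viability of CHO-K1 (wild type) cells after 3 hr compound exposure was measured by CellTiter-Glo luminescence.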

[4] = qHTS RealTime-Glo MT Cell Viability Assay in HepG2 cells - 24 hour (AID 1224867); note: nearly all actives have a fitted effect of over 50% in size; note: potency is the fitted concentration of half-maximal effect
Summary of the method: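 Cells + NanoLuc/prosubstrate dispensed (600 cells/well) → 5 h at 37 C/5% CO2 → compounds in DMSO transferred → 40 h incubation at 37 C, luminescence read at 0, 8, 16, 24, 32, 40 h.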

[5] = qHTS RealTime-Glo MT Cell Viability Assay in HEK293 cells - 32 hour (AID 1224868); note: nearly all actives have a fitted effect of over 50% in size; note: potency is the fitted concentration of half-maximal effect; for activity change, negative = cytotoxic: top concentration of the series differs between compounds
Summary of the method: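 Tox21 10K qHTS, HEK293, 600 cells/well, RealTime-Glo reagent co-dispensed with cells; 5 h preincubation, compound by pintool, 37 C, luminescence at 0–40 h.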

[6] = A CellTox Green Cytotoxicity Assay to monitor cytotoxicity in HEK293 cells - 0 hour (AID 1224869); note: nearly all actives have a fitted effect of over 50% in size; note: potency is the fitted concentration of half-maximal effect
Summary of the method: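 Each value comes from one timepoint of a single continuous run in which HEK293 cells with CellTox Green were exposed to compound for up to 40 h at 37 C, dye fluorescence rising with cell death.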

[7] = qHTS RealTime-Glo MT Cell Viability Assay in HepG2 cells - 40 hour (AID 1224870); note: nearly all actives have a fitted effect of over 50% in size; note: potency is the fitted concentration of half-maximal effect
Summary of the method: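 Real-time viability: cells seeded at 600 per well together with NanoLuc and cell-permeant prosubstrate, compounds added after 5 h incubation. Luminescence tracked at 0, 8, 16, 24, 32 and 40 h of exposure.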

[8] = qHTS assay to identify small molecule antagonists of the estrogen related receptor (ERR) signaling pathway from Tox21 library (AID 1224848); note: nearly all actives have a fitted effect of over 50% in size; note: potency is the fitted concentration of half-maximal effect
Summary of the method: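 Antagonist-mode screen of the Tox21 10K library in an NTP-provided ERR reporter cell line; 18 h compound exposure at 37 C, luminescence measured with ONE-Glo.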

[9] = qHTS assay to identify small molecule agonists of the estrogen related receptor (ERR) signaling pathway from Tox21 library (AID 1224849; calls by dose curve; note: nearly all actives have a fitted effect of over 15% in size); details: ERR reporter cell line, ONE-Glo luciferase, 18 h; at 92.4 µM (top of the series) unless noted
Summary of the method: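 We plated ERR reporter cells, waited 6 h, added compounds in DMSO by pin tool and incubated them 18 h at 37 C. ONE-Glo was then added and luminescence read after 30 min.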

[10] = qHTS assay to identify small molecule agonists of the hypoxia (HIF-1) signaling pathway (AID 1224846; active = well fitted activation curve with a large enough effect in the signal ratio in the repeat runs, not every such curve was filed as active; the % refers to the signal ratio)
Summary of the method: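 Measured by blue/green FRET after loading CCF4-AM: beta-lactamase expressed from a hypoxia response element in ME-180 cells. Test agents were delivered in DMSO and left 17 hrs; cells had been plated 5 hrs earlier in low-serum (0.5% dialyzed FBS) medium.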
% is set by controls: 0 for no effect and ±100 for the full control effect.

CCCN(CCC)CCc1cccc2c1CC(=O)N2
inactive: Potency [1] | outcome [2] | Potency [3] | Potency [4] | Potency [5] | Potency [6] | Potency [7]

COc1ccc(CCN(C)CCCC(C#N)(c2cc(OC)c(OC)c(OC)c2)C(C)C)cc1OC (configuration not stated)
inactive: Potency [1] | outcome [2] | Potency [3] | Potency [6] | Potency [7]
active: Potency [5] 21.3 µM

c1cnc(N2CCN(Cc3ccc4c(c3)OCO4)CC2)nc1
inactive: Potency [1] | outcome [2] | Potency [3] | Potency [4] | Potency [5] | Potency [6] | Potency [7]

COC(=O)[C@@H](N)Cc1ccc(O)c(O)c1
inactive: Potency [1] | Potency [3] | Potency [8] | activity change, positive = activation [9] 6.86% [at 42.5 µM] | Potency [4] | Potency [5] | Potency [6] | Potency [7]

CCOC(=O)c1c(C)n(C)c2ccc(O)cc12
inactive: Potency [1] | outcome [10] | Potency [3] | Potency [8] | activity change, positive = activation [9] -9.16% [at 42.5 µM] | Potency [5] | Potency [6] | Potency [7]

Nc1nc2c(ncn2COC(CO)CO)c(=O)[nH]1
inactive: Potency [1] | outcome [2] | Potency [3] | Potency [6]

O=c1n(CCO)c(=O)n(CCO)c(=O)n1CCO
inactive and 43.6 µM (active): Potency [6]
inactive: Potency [1] | outcome [2] | Potency [3] | Potency [4] | Potency [5] | Potency [7]

NCCCNCCSP(=O)(O)O
inactive: activity change, negative = cytotoxicity [1] 6.46% [at 6.97 µM] | activation (H2AX phosphorylation) [2] -3.9% [at 14 µM] | activity change, negative = cytotoxicity [3] -5.36% [at 14 µM] | activity change, negative = cytotoxicity [4] 1.03% [at 6.97 µM] | activity change, negative = cytotoxic [5] 3.62% [at 6.97 µM] | cytotoxicity [6] -8.49% [at 6.97 µM] | activity change, negative = cytotoxic [7] 0.256% [at 6.97 µM]

O=c1cc(-c2ccccc2)oc2ccccc12
inactive: Potency [1] | Potency [4] | Potency [6] | Potency [7]
active: Potency [5] 15.5 µM and 6.88 µM

C=C1CC[C@H]2C[C@@H]1C2(C)C
inactive: Potency [1] | outcome [2] | Potency [3] | Potency [4] | Potency [5] | Potency [6] | Potency [7]

CC[N+](C)(C)c1cccc(O)c1
inactive: Potency [1] | outcome [2] | Potency [3] | Potency [4] | Potency [5] | Potency [6] | Potency [7]

COC(=O)c1c(Cl)c(Cl)c(C(=O)OC)c(Cl)c1Cl
4.6% (inactive) and 15.8% (active): activity change, positive = activation [9]
inactive: Potency [1] | outcome [10] | Potency [8] | Potency [6] | Potency [7]

Cn1c(N)c(N=O)c(=O)n(C)c1=O
inactive: Potency [1] | Potency [3] | Potency [8] | Potency [4] | Potency [5] | Potency [6] | Potency [7]

COCCCOCCCOC
inactive: outcome [2] | Potency [3] | Potency [8] | Potency [4] | Potency [5] | Potency [7]

CC(C(=O)O)c1ccc(CC2CCCC2=O)cc1 (configuration not stated)
inactive: Potency [1] | outcome [2] | Potency [3] | Potency [5] | Potency [6] | Potency [7]

Cc1cc(O)cc2c1O[C@](C)(CCC[C@H](C)CCC[C@H](C)CCCC(C)C)CC2
inactive: Potency [1] | Potency [3] | Potency [8] | activity change, positive = activation [9] 6.7% [at 42.5 µM] | Potency [4] | Potency [5] | Potency [6] | Potency [7]

N=c1nc(N2CCCCC2)cc(N)n1O
inactive: Potency [1] | outcome [2] | Potency [3] | Potency [5] | Potency [6] | Potency [7]

CN(C)CCCN1c2ccccc2CCc2ccc(Cl)cc21
active: Potency [1] 49 µM | Potency [3] 113 µM | Potency [8] 68.6 µM | Potency [4] 49 µM and 23.9 µM | Potency [5] 34.7 µM and 21.3 µM | Potency [7] 43.6 µM

Nc1cc(=O)[nH]c(N)n1
inactive: Potency [1] | outcome [2] | Potency [3] | Potency [4] | Potency [5] | Potency [7]

CN1CCC(=C2c3ccccc3CC(=O)c3sccc32)CC1
inactive: Potency [1] | outcome [2] | Potency [3] | Potency [4] | Potency [5] | Potency [7]

COc1nc(N)nc2c1ncn2[C@@H]1O[C@H](CO)[C@@H](O)[C@@H]1O
inactive: Potency [1] | Potency [3] | Potency [8] | activity change, positive = activation [9] 4.89% [at 42.5 µM] | Potency [5] | Potency [7]

CCOC(=O)CC(C)=O
inactive: Potency [1] | outcome [2] | Potency [3] | Potency [5] | Potency [7]

c1ccc([C@H]2CN3CCSC3=N2)cc1
inactive: Potency [1] | outcome [2] | Potency [3] | Potency [5] | Potency [6] | Potency [7]
